Screening data: PubChem, National Center for Advancing Translational Sciences (NCATS)
ATXN2 expr inh – inhibitors of ATXN2 expression; HEK-293 ATXN2-luciferase reporter, luminescence, 24 h; Potency, µM (highest dose often 57 µM), inactives show at the highest dose activity change, negative = inhibition, hits mostly inhibitors; hit rate 0.72% among 360,000; further: on the % scale 0 is the no-effect control and ±100 the full control effect; nearly all actives have a fitted effect of over 55% in size
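qHTS (up to 57 uM final) was run with 24 h compound exposure of reporter cells at 37 °C. Each well was multiplexed: SteadyGlo luminescence measured ATXN2-luciferase expression after a fluorogenic Gly-Phe-AFC viability readout (25 uM final).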
ATXN viability – cell viability loss in ATXN counter-screen; Potency, µM (top dose mostly 56.7 µM), most hits filed as cytotoxic; hit rate 0.49% among 400,000; AID 651635; S2 cells (HEK-293 line with an ATXN2-luciferase reporter) viability, CellTiter-Fluor protease fluorescence, 24 h; further: nearly all actives have a fitted effect of over 40% in size
HepG2 tox – HepG2 cytotoxicity, counter-screen for TGF-b inhibitors. HepG2 CAGA-GFP viability, ATP luminescence, 18 h. Potency, µM (doses to about 46.1 µM), for the others: at the top dose activity change, negative = cytotoxicity, hits mostly cytotoxic. hit rate 0.76% among 410,000. AID 588856
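HepG2 CAGA-GFP cells (1000/well, DMEM with 1% FBS) received compound, then TGF-beta at 500 pg/mL final, and were incubated 18 hours at 37 degrees C. Viability was read by CellTiter-Glo luminescence. Media-only wells were set as complete cell-killing and DMSO as no toxicity.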
VP16 counter – inhibits Gal4-VP16 luciferase reporter, ROR gamma counter-screen. Drosophila S2 Gal4-VP16 UAS-luciferase, luminescence, 20 h. Potency, µM (series often up to 53.6 µM), for the others: top-dose activity, negative = inhibition, actives largely listed as inhibitors. hit rate 3.5% among 310,000;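 further: Gal4-VP16 expression switched on by copper sulfate through the metallothionein promoter; on the % scale 0 is the no-effect control and ±100 the full control effect; nearly all actives have a fitted effect of over 50% in size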
RORg inh – inhibitors of mouse ROR gamma transcriptional activity; hit rate 5.4% among 310,000; Drosophila S2 Gal4-RORgamma UAS-luciferase reporter, 20 h; AID 2551; Potency, µM (doses to about 53.6 µM), inactives show at the top dose activity change, negative = inhibition, actives largely listed as inhibitors; further: on the % scale 0 is the no-effect control and ±100 the full control effect; nearly all actives have a fitted effect of over 60% in size
Target sequence (P51450 whole entry, looked up, the tested form may be a part): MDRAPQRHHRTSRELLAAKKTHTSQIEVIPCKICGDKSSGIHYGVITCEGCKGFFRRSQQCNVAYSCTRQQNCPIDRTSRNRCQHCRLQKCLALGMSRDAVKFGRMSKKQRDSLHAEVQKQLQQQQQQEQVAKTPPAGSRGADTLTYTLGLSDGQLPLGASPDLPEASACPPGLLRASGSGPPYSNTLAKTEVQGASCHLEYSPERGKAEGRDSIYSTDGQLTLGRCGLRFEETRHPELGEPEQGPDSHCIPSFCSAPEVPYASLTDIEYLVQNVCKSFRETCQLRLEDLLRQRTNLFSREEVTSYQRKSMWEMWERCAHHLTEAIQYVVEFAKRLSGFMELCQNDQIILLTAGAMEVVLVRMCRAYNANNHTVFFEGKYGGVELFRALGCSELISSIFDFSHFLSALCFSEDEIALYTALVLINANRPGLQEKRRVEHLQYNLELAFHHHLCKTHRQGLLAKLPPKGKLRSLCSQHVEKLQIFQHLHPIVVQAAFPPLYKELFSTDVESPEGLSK
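Stably transfected Drosophila Schneider cells are the test system, with ROR gamma fused to Gal4 and luciferase under UAS control; luminescence is read after 20 hr of 700 uM copper sulfate induction at ambient temperature.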
TGFb inhibitor – inhibitors of TGF-b signaling; HepG2 CAGA-GFP TGF-b/SMAD3 reporter, GFP fluorescence, 18 h; TGF-beta stimulated, 500 pg/mL final; Potency, µM (top dose mostly 46.1 µM), inactives show at the highest dose activity, negative = inhibition, most hits filed as inhibitors; hit rate 1.2% among 410,000; AID 588855; further: on the % scale 0 is the no-effect control and ±100 the full control effect; nearly all actives have a fitted effect of over 65% in size
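TGF-beta reporter screen: HEPG2 CAGA-GFP, 1% FBS, 500 pg/mL TGF-beta final, 18 h; per-cell GFP summed per well; curves fitted and categorized by class.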
Numbers without * were called inactive; [ ] = dose if it differs, or a comment. The list is not random: actives were taken first. Their share in the collection is about 6.1%. The call rests on the fitted dose curve; in most records, active means well fitted curve in the direction sought with a large enough effect; inconclusive means small, poorly fitted or top-dose-only effect, or another doubt; inactive means no such curve, though single readings can be large; an effect the other way counts as inactive or inconclusive. Potency means the concentration at half of the fitted maximal effect.

For COCC(=O)N(Cc1nc2ccccc2c(=O)[nH]1)Cc1cccs1 the results were ATXN2 expr inh 4%, ATXN viability inactive, HepG2 tox -42%, VP16 counter -1%[0.365 µM], RORg inh inconclusive and TGFb inhibitor 0%.
For CN1\C(=C/C=C/C=C/C=[N+](C)C)C(C)(C)c2ccccc21 the results were ATXN viability 18µM*, HepG2 tox -34%, VP16 counter -87%, RORg inh inconclusive and TGFb inhibitor inconclusive.
`O=[N+]([O-])c1ccc(O)c(/C=N/NC(=S)Nc2ccc(Cl)cc2Cl)c1` gave ATXN2 expr inh -7%, ATXN viability inactive, HepG2 tox -5%, VP16 counter 2.5µM*, RORg inh 2.5µM* and TGFb inhibitor inconclusive.
`C[C@@H]1CN([C@H](C)CO)C(=O)CCCn2nncc2CO[C@@H]1CN(C)S(=O)(=O)c1cn(C)cn1` gave ATXN2 expr inh -10%, ATXN viability inactive, HepG2 tox 11µM* and TGFb inhibitor -22%.
N#Cc1c(Nc2ccccc2)s[nH]c1=O was read as ATXN2 expr inh -12%, ATXN viability inactive, HepG2 tox -6%, VP16 counter 11µM*, RORg inh inconclusive and TGFb inhibitor inconclusive.
For C[C@H](CO)N1C[C@H](C)[C@@H](CN(C)C(=O)Nc2ccc(C(F)(F)F)cc2)Oc2c(NC(=O)Nc3ccccc3)cccc2C1=O the results were ATXN2 expr inh inconclusive, HepG2 tox -44% and TGFb inhibitor inconclusive.
Screening O=C(NCc1ccc2c(c1)CCN2C(=O)c1ccncc1)c1ccccc1Cl returned HepG2 tox -6% and TGFb inhibitor -15%.
For COc1ccc(C(=O)NNC(=O)C(=O)/C=C(\O)c2ccc(C)cc2)cc1 the results were ATXN2 expr inh 11%, ATXN viability inconclusive, HepG2 tox -9%, VP16 counter inconclusive, RORg inh 13µM* and TGFb inhibitor 14%.
`Cc1ccc(C(=O)NC(=S)Nc2ccccc2C(F)(F)F)cc1C` gave ATXN2 expr inh 36%, ATXN viability inactive, HepG2 tox -17%, VP16 counter 13µM*, RORg inh 2.5µM* and TGFb inhibitor 0%.
Screening O=C1C=C(NCc2ccccc2)c2ccccc2C1=O returned ATXN2 expr inh -22%[11.3 µM], ATXN viability inconclusive, HepG2 tox -109%, VP16 counter inconclusive, RORg inh 16µM* and TGFb inhibitor inconclusive.
For Cc1ccc(C)c(C(=O)c2ccccc2NC(=O)c2ccccn2)c1 the results were ATXN2 expr inh -3%, ATXN viability inactive, HepG2 tox -11%, VP16 counter -9%, RORg inh -12% and TGFb inhibitor -17%.
C=CCNC(=S)N/N=C(\C)c1cccc(NC(C)=O)c1 was read as ATXN viability inactive, HepG2 tox -1%, VP16 counter inconclusive, RORg inh 3.5µM* and TGFb inhibitor -1%.
For CCCCN(C)S(=O)(=O)c1ccc(C(=O)Nc2nnc(-c3ccco3)o2)cc1 the results were ATXN2 expr inh inconclusive, ATXN viability inactive, HepG2 tox -1%, VP16 counter 0.71µM*, RORg inh 0.4µM* and TGFb inhibitor -10%.
For Cc1ccc([N+](=O)[O-])cc1N=Nc1c(-c2ccc([N+](=O)[O-])cc2)[nH]n(C(N)=S)c1=O the results were ATXN2 expr inh inconclusive, ATXN viability inconclusive, HepG2 tox -34%, VP16 counter -11%, RORg inh 0.32µM* and TGFb inhibitor 2.8µM*.
`c1ccc2c(c1)Cc1cc3cc4c(cc3nc1-2)OCO4` gave VP16 counter 2.2µM* and RORg inh 2.2µM*.
For CCCCN=C1NN=C(c2ccc(C)c(C)c2)CS1 the results were ATXN2 expr inh 14%, ATXN viability inactive, HepG2 tox -21%, VP16 counter 13µM*, RORg inh 7.1µM* and TGFb inhibitor 17%.
Screening Cc1nc(-c2ccccc2)sc1CCNS(=O)(=O)c1ccc(Br)cc1 returned ATXN2 expr inh inconclusive, ATXN viability inactive, HepG2 tox -43% and TGFb inhibitor 11µM*.
For Cc1ccc(/C=C/C(=O)c2ccc([N+](=O)[O-])o2)cc1 the results were ATXN2 expr inh inconclusive, ATXN viability 8.9µM*, HepG2 tox -19% and TGFb inhibitor 7.9µM*.
NC(=O)Cc1ncc(C(F)(F)F)cc1Cl was read as ATXN2 expr inh -3%, ATXN viability inactive, HepG2 tox -11%, VP16 counter -13%, RORg inh -4% and TGFb inhibitor 0%.
Screening Cc1ccccc1Cc1c(C)nc2c(-c3ccccc3)c(C)[nH]n2c1=O returned ATXN2 expr inh inconclusive, ATXN viability inconclusive, HepG2 tox -43% and TGFb inhibitor inconclusive.
`Cc1ccc(N2C(=O)C(CC(=O)Nc3ccc(F)cc3)N(CCC3=CCCCC3)C2=O)cc1` (centres undefined) gave ATXN2 expr inh inconclusive, ATXN viability inconclusive, HepG2 tox -34% and TGFb inhibitor 13µM*.
For Cn1nc(-c2ccc(C(=O)Nc3cccc(Cl)c3)cc2)c2ccccc2c1=O the results were ATXN2 expr inh 16µM*, ATXN viability 40µM*, HepG2 tox -29%, VP16 counter -3%, RORg inh 0% and TGFb inhibitor -9%.
Screening CCOc1ccc(C(=O)OCc2cc(=O)n3cc(C)sc3n2)cc1 returned ATXN2 expr inh 4%, ATXN viability inactive, HepG2 tox 0% and TGFb inhibitor inconclusive.
For O=C(CSCSCC(=O)Nc1ccc2c(c1)OCO2)Nc1ccc2c(c1)OCO2 the results were ATXN2 expr inh -11%, ATXN viability inactive, HepG2 tox -32%, VP16 counter 2%, RORg inh inconclusive and TGFb inhibitor inconclusive.
CC(C)Cn1c(-c2nn(C)cc2Cl)n[nH]c1=S was read as ATXN2 expr inh 8%, ATXN viability inactive, HepG2 tox 1%, VP16 counter inconclusive, RORg inh 11µM* and TGFb inhibitor -3%.
For Cc1ccc2[nH]c3c(N4CCN(Cc5ccc6c(c5)OCO6)CC4)ncnc3c2c1 the results were VP16 counter 10µM* and RORg inh inconclusive.
